Compound activity (PubChem)
CYP2C9 activ: increases human cytochrome P450 2C9 activity; P11712; 96,000 tested, 1.4% active; activation factor at 5 µM; AID 1024; recombinant CYP2C9, luciferin-H conversion, luminescence; hits give high values; factor 1 = untreated enzyme, 0 = blocked;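 active = activation factor of 2 or more for CYP2C9 at a 5 µM dose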
D1 mod: D1 dopamine receptor (human) allosteric modulation | P21728 | HEK293 D1, CRE-luciferase, dopamine EC30 potentiation; actives deviate in either direction | B-score at 10 µM | 58,000 tested, 5.9% active | AID 641;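 active = luminescence count or its row- and column-corrected plate score outside the 99.7% band of the plate's sample wells, on either side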
CYP2C19 inhib: inhibitors of human CYP2C19. 96,000 tested, 21% active. inhibition, % at 5 µM. P33261. CYP2C19 Supersomes, luciferin-H EGE luminescence, 30 min. AID 778;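 active = CYP2C19 inhibition above a set limit at 5 µM in the primary screen, cut at about 50% in these data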
CYP2C19 act: increases human CYP2C19 enzyme activity. recombinant CYP2C19, luciferin-H EGE luminescence; hits give high values; 0 = fully inhibited enzyme, 1 = untreated enzyme. P33261. AID 1025. 96,000 tested, under 10 active. activation factor at 5 µM;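 active = activation factor of at least 2 at 5 µM in the primary screen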
CYP2C9 inh: human CYP2C9 inhibition; P11712; CYP2C9 Supersomes, luciferin-H conversion, luminescence; inhibition, % at 5 µM; 96,000 tested, 20% active; AID 777;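 active = blocking of liver enzyme CYP2C9 beyond about 50% at 5 µM, limit read from the data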
DAT uptake mod: human DAT dopamine uptake with cocaine, either direction | LLC-PK1 hDAT cells, [14C]-dopamine uptake with cocaine IC80; actives deviate in either direction | B-score at 10 µM | 110,000 tested, 1.3% active;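 active = Z score or B-score, a plate-position-corrected score, falls beyond the plate's 99.7% confidence bounds, in either direction; inactive = both scores lie inside the 99.7% bounds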
Target sequence (Q01959 whole entry, looked up): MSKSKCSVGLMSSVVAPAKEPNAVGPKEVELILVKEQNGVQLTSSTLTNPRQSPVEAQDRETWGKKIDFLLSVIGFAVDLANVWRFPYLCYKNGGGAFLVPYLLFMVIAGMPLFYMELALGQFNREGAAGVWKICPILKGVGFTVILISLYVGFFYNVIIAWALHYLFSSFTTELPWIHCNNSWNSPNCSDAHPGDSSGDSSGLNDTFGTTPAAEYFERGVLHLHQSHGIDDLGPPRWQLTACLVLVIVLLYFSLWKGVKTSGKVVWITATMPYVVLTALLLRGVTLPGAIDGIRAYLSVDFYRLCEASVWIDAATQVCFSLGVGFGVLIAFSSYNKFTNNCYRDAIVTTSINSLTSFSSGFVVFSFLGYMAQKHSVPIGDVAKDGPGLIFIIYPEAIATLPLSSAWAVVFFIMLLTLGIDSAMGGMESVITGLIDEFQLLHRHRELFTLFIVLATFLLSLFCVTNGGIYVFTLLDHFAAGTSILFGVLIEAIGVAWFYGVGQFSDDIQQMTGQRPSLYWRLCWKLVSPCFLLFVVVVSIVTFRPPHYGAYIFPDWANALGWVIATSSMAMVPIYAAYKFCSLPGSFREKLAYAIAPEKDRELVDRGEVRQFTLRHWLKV
Hits are given with their value; n = inactive; x = no result shown. Compounds with a hit are over-represented: about 28% of the library has one in this group of screens.

SMILES	CYP2C9 activ	D1 mod	CYP2C19 inhib	CYP2C19 act	CYP2C9 inh	DAT uptake mod
CSc1nn(CCc2ccncc2)c(=S)s1	n	n	97	n	65	n
CCOC(=O)C1CCN(C(=O)CN(Cc2ccc(Cl)cc2)S(C)(=O)=O)CC1	n	n	n	n	n	n
O=C(NNC(=O)c1cc(-c2ccccc2)nc2ccccc12)Nc1cccc(Cl)c1	n	x	n	n	74.7	n
CCOC(=O)c1ccccc1NC(=O)c1cc(S(=O)(=O)N2CCOCC2)ccc1F	n	n	n	n	59	n
c1cn2c(NC3CCCC3)c(-c3ccc(N4CCOCC4)cc3)nc2cn1	n	n	95	n	98	n
COc1ccc(-c2cc3ccccc3s2)cc1[C@H]1[C@H]2C=CC[C@@H](C)[C@@H]2C(=O)N1Cc1ccccc1	x	x	x	x	x	n
COc1ccc(CCNC(=O)c2cc3ccccn3n2)c(OC)c1OC	n	n	75.4	n	n	n
O=c1c2cnn(-c3ccccc3)c2ncn1/N=C/c1ccncc1	x	n	x	x	x	x
Cc1cc(C)nc(NS(=O)(=O)c2ccc(NC(=O)CCN3C(=O)c4ccccc4C3=O)cc2)n1	n	n	n	n	n	n
c1ccc(N2CCN(Cc3nnnn3C3CCCCC3)CC2)cc1	n	n	63.7	n	87.2	n
CC(=O)Nc1ccc(NS(=O)(=O)C(F)(F)F)cc1	n	n	n	n	n	n
CC(C)C(=O)Nc1ccc(NC(=O)c2cc3ccccc3o2)cc1	n	x	n	n	n	n
CC(C)c1ncc(C(O)c2cccc3ccccc23)n1C (stereo not drawn)	n	n	n	n	n	n
CNc1nc(C)cc(C)c1S(=O)(=O)c1ccc(Cl)cc1	n	x	66.4	n	n	n
CCOc1ccc(-c2cc(CCCC(=O)NCCc3ccccc3)no2)cc1	n	x	n	n	50	n
O=C(CSc1ccc2nnc(-c3ccncc3)n2n1)Nc1ccc2c(c1)OCCO2	n	n	n	n	56.5	n
O=C(NCc1ccc(F)cc1)C1CCC(=O)N1CCc1ccccc1 (stereo not drawn)	n	n	n	n	n	n
CC(=O)c1cccc(NC(=O)N2CCCC2C(=O)Nc2cc(C)ccc2C)c1 (stereo not drawn)	n	n	n	n	n	n
Cc1nn(Cc2ccc(Cl)cc2Cl)c(C)c1NC(=O)NC12CC3CC(CC(C3)C1)C2	n	x	n	n	n	n
O=C(O)c1cc(-c2ccccc2)nn1CC1CC(c2cccc([N+](=O)[O-])c2)=NO1 (stereo not drawn)	x	x	x	x	x	n
Cc1cc([N+](=O)[O-])nn1Cc1c(F)c(F)c(F)c(F)c1F	n	x	n	n	n	n
COc1ccc(C(=O)CSc2nnc(-c3cnccn3)n2Cc2ccco2)cc1	n	n	n	n	54.4	n
Cn1c(=O)c2cc(S(=O)(=O)Nc3ccc4c(c3)OCO4)ccc2n(C)c1=O	n	n	84	n	85	n
CCOc1ccc(NC2c3ccccc3C(=O)N2Cc2ccco2)cc1 (stereo not drawn)	n	n	n	n	74	n
COc1ccc(CCn2c(-c3ccco3)nc3oc4ccccc4c(=O)c3c2=O)cc1	x	n	x	x	x	x
SMILES	CYP2C9 activ	D1 mod	CYP2C19 inhib	CYP2C19 act	CYP2C9 inh	DAT uptake mod
CCCSc1nnc2n(-c3ccccc3OC)c(=O)c3c4c(sc3n12)CCC4	n	x	n	n	n	n
COc1ccc(CNC(=O)CCOc2ccc(C(C)(C)C)cc2)cc1	n	x	n	n	n	n
CCOC(=O)c1ccc(NC(=O)Nc2ccn(C)n2)cc1	n	n	n	n	n	n
COC(=O)c1cccc(COC(=O)c2ccc(CS(=O)(=O)c3ccc(C)cc3)cc2)c1	n	x	n	n	76.6	n
CCCCNC(=O)c1onc(CSc2ccccc2CC)c1C(=O)O	n	x	n	n	71.6	n
CCSC1(SCC)N=C(N)C2(C#N)C(c3ccc(F)cc3)C12C#N (stereo not drawn)	n	x	62	n	58	n
COc1ccc(OC)c(Nc2cc(C)nc3ccccc23)c1	n	x	55.9	n	n	n
O=C(CC1(O)C(=O)N(Cc2ccccc2)c2ccccc21)c1ccc2c(c1)OCO2 (stereo not drawn)	n	x	n	n	n	n
COc1ccc(C2=NN(C(=O)CSc3cn(C)c4ccccc34)C(c3ccc(OC)cc3)C2)cc1 (stereo not drawn)	n	x	50	n	62	n
O=C(N/N=C\c1ccc(F)cc1)c1csnn1	n	x	n	n	n	n
